Screens: PubChem BioAssay, National Center for Advancing Translational Sciences (NCATS)
Pf growth 96h: P. falciparum growth inhibition at 96 hours | P. falciparum luciferase reporter growth, 96 h | Potency, µM (doses to about 28.7 µM), without a hit: at the highest dose activity change, negative = inhibition, most hits filed as inhibitors | 320,000 tested, 6.9% active | AID 504834; note: potency is the fitted concentration of half-maximal effect; % is set by controls: 0 for no effect and ±100 for the full control effect
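Two parasite generations (96 h, 37 C, 5% CO2) of compound exposure in infected erythrocytes (0.05% parasitemia, 2% hematocrit). Luciferase-reporter P. falciparum; decreased luminescence indicates inhibited growth, aimed at apicoplast-acting delayed death.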
HCV inh: inhibitors of hepatitis C virus infection; Huh7.5.1 HCVcc-Cre infection, luciferase reporter, 44 h; Potency, µM (series often up to 41.8 µM), without a hit: top-dose activity change, negative = inhibition, actives largely listed as inhibitors; 340,000 tested, 3.4% active; AID 651820; note: potency is the fitted concentration of half-maximal effect; % is set by controls: 0 for no effect and ±100 for the full control effect
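Luciferase read-out (15 sec integration) after a 15 min room-temperature substrate step quantifies HCVcc-Cre infection. Cells, 1,000 per well, had compound added 4 h post-plating, then virus at ~0.5 moi, and were cultured 44 h.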
Shiga toxin inh: blocks Shiga toxin action in Vero cells; 290,000 tested, 9.2% active; inhibition, % at 38.7 µM; Vero cells, Shiga toxin protein synthesis inhibition reporter; AID 2315; in the data active = inhibition mostly above about 28%, no sharp cut-off; inactive = mostly below about 43%; note: 0% is about no effect
AMA1-RON2 inh: disrupts binding of P. falciparum AMA1 to RON2. AlphaScreen AMA1-biotinylated RON2 peptide binding. Potency, µM (highest dose often 58.2 µM), inactives show at the top dose activity change, negative = inhibition, usual class: inhibitors. 360,000 tested, 0.2% active. AID 720542;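 note: potency is the fitted concentration of half-maximal effect; 0% = vehicle wells and -100% = peptide control; nearly all actives have a fitted effect of over 45% in size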
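AMA1 (3D7) with his tag at 25 nM final met compounds first, then biotinylated RON2 peptide at 25 nM; detection used donor plus acceptor beads, 10 µg/mL apiece, read by AlphaScreen after 30 min at room temperature.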
Pf growth 48h: P. falciparum growth inhibition at 48 hours (one generation) | P. falciparum luciferase growth in erythrocytes, 48 h | Potency, µM (doses to about 28.7 µM), for the others: at the highest dose activity change, negative = inhibition, actives largely listed as inhibitors | AID 504832 | 310,000 tested, 5.9% active; note: potency is the fitted concentration of half-maximal effect; % is set by controls: 0 for no effect and ±100 for the full control effect
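Cell-based growth assay: transgenic P. falciparum expressing firefly luciferase, cultured in red cells within RPMI 1640 containing 0.5% w/v Albumax, 24 mM bicarbonate and gentamycin. A drop in luciferase activity indicates inhibition.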
Cycloheximide cs: counter-screen hit for Shiga toxin inhibitors, cycloheximide; cell reporter, cycloheximide protein synthesis inhibition counterscreen; max response, %; 300,000 tested, 12% active; AID 2314; in the data active = max response mostly above about 13%, no sharp cut-off; inactive = mostly below about 14%; note: read at 38.3 µM for the half of the compounds with a filed dose; 0% is about no effect
* = called active by the depositor; [ ] = another dose, or the depositor's remark. Sampled rows, rich in hits. Any-hit rate of the full collection: about 21%. Unless noted, calls come from the whole dose curve; as a rule, active = well fitted curve in the direction sought with a large enough effect; inconclusive = small, poorly fitted or top-dose-only effect, or another doubt; inactive = no such curve, though single readings can be large; an effect the other way counts as inactive or inconclusive.

`CCC(C)NC(=O)[C@H](CSCc1ccccc1)N1Cc2ccccc2C1=O` (stereo partly drawn) gave Pf growth 96h 10µM*, HCV inh -4%, Shiga toxin inh -14, AMA1-RON2 inh -7%, Pf growth 48h -7% and Cycloheximide cs -3.
O=C(NNS(=O)(=O)c1ccc(Br)cc1)c1csnn1 was read as Pf growth 96h 0%, HCV inh 8%, Shiga toxin inh 1, AMA1-RON2 inh 18%, Pf growth 48h 10% and Cycloheximide cs 12.
Screening O=c1c(C(c2ccc(O)cc2)c2c(O)nc3n(c2=O)CCCS3)c(O)nc2n1CCCS2 returned Pf growth 96h inconclusive, HCV inh 22%, Shiga toxin inh -10, AMA1-RON2 inh -3%, Pf growth 48h 2.9µM* and Cycloheximide cs -4.
Screening CC(=O)Nc1ccc(C(=O)OCC(=O)Nc2c(C)n(C)n(-c3ccccc3)c2=O)cc1 returned HCV inh 19% and AMA1-RON2 inh 11%.
Cc1cccc(C)c1NC(=O)CSc1nnc(-c2ccco2)n1N was read as Pf growth 96h inconclusive, HCV inh 12%, Shiga toxin inh -12, AMA1-RON2 inh 16%, Pf growth 48h -1% and Cycloheximide cs 6.
Screening CCN(CC(=O)Nc1ccc2c(c1)OCCO2)S(=O)(=O)c1ccc(F)cc1 returned Pf growth 96h -24%, HCV inh -11%, Shiga toxin inh 18, AMA1-RON2 inh 0%, Pf growth 48h 1% and Cycloheximide cs -4.
O=C(NC1CCOc2ccccc21)c1ccc(Cl)nc1 (stereo not drawn) was read as Pf growth 96h 0%, HCV inh 10%, Shiga toxin inh -2, AMA1-RON2 inh 1%, Pf growth 48h 3% and Cycloheximide cs -1.
`CCCCCN(C(=O)CCC(=O)OCc1cccc(Br)c1)c1c(N)n(CCCC)c(=O)[nH]c1=O` gave Pf growth 96h inconclusive, HCV inh inconclusive, AMA1-RON2 inh -1% and Pf growth 48h inconclusive.
`CCN(CC)CCCNc1nc(-n2nc(C)cc2C)nc2sc3c(c12)CC(C)(C)OC3` gave Pf growth 96h inconclusive, HCV inh inconclusive, Shiga toxin inh 52, AMA1-RON2 inh 36%, Pf growth 48h inconclusive and Cycloheximide cs 13*.
FC(F)Oc1ccc(NC(=S)NCCc2ccccn2)cc1 was read as Pf growth 96h -20%, HCV inh 3%, Shiga toxin inh 45, AMA1-RON2 inh 11%, Pf growth 48h -10% and Cycloheximide cs 29*.
For CCOc1ccc(NC(=O)c2ccc(Cl)c(NC(=O)c3ccco3)c2)cc1 the results were Pf growth 96h inconclusive, HCV inh inconclusive, Shiga toxin inh -5, AMA1-RON2 inh 7%, Pf growth 48h 10% and Cycloheximide cs -1.
CCN(CC)S(=O)(=O)c1ccc(Cl)c(NC(=O)COC(=O)c2ccc(O)cc2)c1 was read as Pf growth 96h 4.7µM*, HCV inh inconclusive, Shiga toxin inh -7, AMA1-RON2 inh -14%, Pf growth 48h inconclusive and Cycloheximide cs -3.
For CC(C(=O)O)N1CCCCC1 (stereo not drawn) the results were Pf growth 96h 0%, HCV inh 13%, Shiga toxin inh -4, AMA1-RON2 inh -3%, Pf growth 48h inconclusive and Cycloheximide cs 0.
For CCOC(=O)c1c(NC(=O)C2=C(C)NC(=S)NC2c2ccc(F)cc2)sc(C)c1C (stereo not drawn) the results were Pf growth 96h inconclusive, HCV inh 8.9µM*, Shiga toxin inh 20, AMA1-RON2 inh 109%, Pf growth 48h inconclusive and Cycloheximide cs 1.
Screening CCOC(=O)CC(=O)CSc1ncnc2c1nnn2-c1ccc(OC)cc1 returned Pf growth 96h 12%, HCV inh -5%, Shiga toxin inh 15, AMA1-RON2 inh 64%, Pf growth 48h inconclusive and Cycloheximide cs 3.
Screening Cc1ncc(CO)n1Cc1ccc(Cl)cc1 returned AMA1-RON2 inh 0%.
COc1ccc(-n2c(-c3ccc(Br)cc3)c[n+]3c2CCCCC3)cc1 was read as Pf growth 96h 0.59µM*, HCV inh 10%, Shiga toxin inh 6, AMA1-RON2 inh -9%, Pf growth 48h 1µM* and Cycloheximide cs -1.
For OC(CNCc1ccncc1)c1ccccc1 (stereo not drawn) the results were Pf growth 96h -25%, HCV inh 24%, Shiga toxin inh -6, AMA1-RON2 inh 1%, Pf growth 48h 35% and Cycloheximide cs -3.
`CCCc1cc(=O)[nH]c2nnc(SCC(=O)Nc3ccc4c(c3)OCCO4)n12` gave Pf growth 96h 41%, HCV inh 32%, AMA1-RON2 inh -22% and Pf growth 48h 21%.
COc1ccc(S(=O)(=O)c2ccc(O)cc2)cc1 was read as Pf growth 96h 18%, HCV inh 15%, Shiga toxin inh 17, AMA1-RON2 inh 5% and Cycloheximide cs 3.
`O=C(NC(=S)Nc1ccccc1Br)c1ccc2c(c1)OCO2` gave Pf growth 96h -10%, HCV inh inconclusive, Shiga toxin inh 60*, AMA1-RON2 inh 9%, Pf growth 48h 101% and Cycloheximide cs 31*.
CCCCOc1cccc(C(=O)Nc2ccc(NC(=O)c3cccs3)cc2)c1 was read as Pf growth 96h 4.7µM*, HCV inh inconclusive, Shiga toxin inh 28, AMA1-RON2 inh -2%, Pf growth 48h 0% and Cycloheximide cs -1.
Screening O=C(Nc1ccc(Cc2ccncc2)cc1)c1ccco1 returned Pf growth 96h inconclusive, HCV inh 25%, Shiga toxin inh 81*, AMA1-RON2 inh -1%, Pf growth 48h 50% and Cycloheximide cs 24*.
COc1ccccc1OCC(=O)Nc1nonc1NC(=O)COc1ccccc1OC was read as Pf growth 96h inconclusive, HCV inh 15%, Shiga toxin inh 6, AMA1-RON2 inh 14%[2.32 µM], Pf growth 48h inconclusive and Cycloheximide cs -1.
For BrC(=C\c1ccccc1)/C=N/n1cnnc1 the results were Pf growth 96h 26%, HCV inh 10µM*, Shiga toxin inh 31*, AMA1-RON2 inh -4%, Pf growth 48h 10µM* and Cycloheximide cs 43*.
Screening Cc1ccnc(NC(=O)C2COc3ccccc3O2)c1 (stereo not drawn) returned Pf growth 96h 207%, HCV inh 0%, Shiga toxin inh 56*, AMA1-RON2 inh 8%, Pf growth 48h 211% and Cycloheximide cs 65*.
O=C(COc1ccc(-c2ccccc2)cc1)N1CCN(C(=O)c2cccs2)CC1 was read as Pf growth 96h 10%, HCV inh inconclusive, Shiga toxin inh 40*, AMA1-RON2 inh -8%, Pf growth 48h 4% and Cycloheximide cs 15*.
`O=C(NCc1ccccc1Cl)NCc1ccccc1Cl` gave Pf growth 96h 146%, HCV inh 6%, Shiga toxin inh -3, AMA1-RON2 inh -3%, Pf growth 48h 75% and Cycloheximide cs 1.
Cc1cc(C)cc(-n2ncc3c2CCCC3NC(=O)c2cc(C)oc2C)c1 (stereo not drawn) was read as Pf growth 96h 36%, HCV inh inconclusive, Shiga toxin inh 9, AMA1-RON2 inh -1%, Pf growth 48h -15% and Cycloheximide cs 8.
